Consider 64 compounds from PubChem BioAssay AID624296 (National Center for Advancing Translational Sciences (NCATS), 2012).

The campaign covered roughly 350,000 compounds. About 9,900 (2.8%) were called active. A call without a number means that no potency is given here. About 15% were inconclusive and are not listed. The sample holds actives, similar compounds and a random draw of the others, so the mix is not that of the screen. The call rests on the fitted dose curve; in most records, active means well fitted activation curve with a large enough effect; inconclusive means small, poorly fitted or top-dose-only effect; inactive means no such curve, though single readings can be large or run the other way.
Potency means the concentration at half of the fitted maximal effect.

This assay can be described thus: A quantitative high throughput screen for small molecules that induce DNA re-replication in MCF 10a normal breast cells. Further: nearly all actives have a fitted effect of over 50% in size. Conditions: MCF 10A DNA re-replication, Hoechst nuclear intensity, 48 h; series mostly up to 46.1 µM.
Take `FC(F)(F)c1ccc(-c2cccc3c2C2CC3CCN2Cc2ccccc2)cc1` (centres undefined): the Potency entry was “inactive”.

With `O=[N+]([O-])c1ccc(N=NNc2ccc([N+](=O)[O-])cc2)cc1`, the Potency result is “inactive”.

Turning to `COc1cccc(CNC(=O)Cc2csc(Nc3nc(=S)[nH]c4ccccc34)n2)c1`, the Potency entry was “inactive”.

Regarding `Cc1ccc(N=C2NC(=O)/C(=C/C=C/c3ccco3)S2)cc1C`, the Potency was 7.31 µM (active).

For the compound `O=C(CN1CCCC1)Nc1sc2c(c1C(=O)Nc1ccccc1)CCCC2`, the Potency entry is “inactive”.

On to `Cc1ccccc1NC(=O)CNc1ccccc1N1CCCCC1`, for which the Potency result was “inactive”.

In the case of `CCOC(=O)[C@H]1[C@H]2COc3ccc(Br)cc3[C@@H]2N2C(=O)CN(C)C(=O)[C@@]12C`, the Potency entry is “inactive”.

Regarding `COc1ccccc1CNC(=O)COC(=O)c1cccs1`, the Potency entry was “inactive”.

Take `Cc1c(C(=O)N/N=C/c2ccccc2)[nH]c2c([N+](=O)[O-])cccc12`: the Potency was 4.11 µM (active).

Consider `COCCNC(=O)c1ccc2nc(Cc3ccc(OC)c(OC)c3)oc2c1`, for which the Potency was 3.26 µM (active).

For `Cc1cccc(-c2ncc(CN3CCC(CO)(CCCc4ccccc4)CC3)cn2)c1`, the Potency was 18.4 µM (active).

On to `Cc1cc(C)cc(OCc2nnc(SCC(=O)Nc3ccccc3)o2)c1`, for which the activity, positive = re-replication was -182% [at 0.0737 µM] (inactive).

Consider `CCOc1ccc(-c2cc(C(=O)N/N=C/c3ccc(O)cc3)c3ccccc3n2)cc1`, for which the Potency is 2.06 µM (active).

For the compound `O=C(O)/C=C/c1cn(Cc2ccccc2)nc1-c1cccs1`, the Potency result is “inactive”.

In the case of `Cc1ccccc1-c1nc(C#N)c(NCc2ccco2)o1`, the Potency entry was “inactive”.

Regarding `COc1cccc(NC(=O)COc2cccnc2[N+](=O)[O-])c1`, the Potency entry was “inactive”.

For the compound `CCOC(=O)CC(=O)CSc1nc(-c2ccccc2)cc(-c2ccc(Cl)cc2)c1C#N`, the Potency was 11.6 µM (active).

As for `COc1ccc2c(c1)C(=O)CC(c1ccccc1)O2` (centres undefined), the Potency entry was “inactive”.

As for `O=C(Nc1ccccc1)Oc1cccc2cccnc12`, the Potency is 4.11 µM (active).

Take `Cc1cc(-c2cccs2)nc(-n2cccc2)n1`: the Potency result is “inactive”.

In the case of `COc1ccc(N(Cc2cc3cc(OC)ccc3[nH]c2=O)S(C)(=O)=O)cc1`, the Potency entry was “inactive”.

With `Cc1ccc(S(=O)(=O)N(C)CC(=O)NCC(c2ccc(F)cc2)N2CCOCC2)cc1` (centres undefined), the Potency result is “inactive”.

For `CCCC(NCC(=O)Nc1ccccc1C(=O)NC1CC1)c1ccccc1` (centres undefined), the Potency result is “inactive”.

As for `CCC(=O)N(Cc1cc2cc(OC)ccc2[nH]c1=O)c1ccccc1C`, the Potency result is “inactive”.

In the case of `CCSc1nnc(NC(=O)c2ccc(C)cc2)s1`, the Potency result is “inactive”.

As to `Cn1ccc(NC(=O)Nc2ccc(Cl)cc2)n1`, the Potency result was “inactive”.

For `COCCN(Cc1ccccc1)C(=O)Cc1ccc(S(=O)(=O)N2CCOCC2)s1`, the Potency result is “inactive”.

`Cc1ccc(O)c(NC(=S)NC(=O)COc2ccc(Br)cc2)c1`: the Potency was 20.6 µM (active).

Take `CC1CC(C)CN(CC(=O)N2c3ccccc3CCc3ccccc32)C1` (centres undefined): the Potency entry is “inactive”.

In the case of `O=C(c1snnc1-c1ccccc1)N1CCOCC1`, the Potency was 0.651 µM (active).

Consider `O=C(c1cn(-c2ccccc2)nc1-c1cc2ccccc2oc1=O)N1CCOCC1`, for which the Potency entry is “inactive”.

On to `Cc1ccc2cc(/C=N/Nc3ccc(C(=O)O)cc3)c(Cl)nc2c1`, for which the Potency is 6.51 µM (active).

Turning to `COC(=O)C1=C(C)N(Cc2ccccc2)C(=NCCCOC(C)C)N[C@H]1c1ccccc1`, the Potency result was “inactive”.

On to `Cc1csc(NC(=O)c2ccc(C)s2)n1`, for which the Potency entry is “inactive”.

As to `COC(=O)c1ccc(CSc2nnc(N)s2)o1`, the Potency entry is “inactive”.

As for `O=C(Nc1ccncc1)c1ccc(Cl)c([N+](=O)[O-])c1`, the Potency entry is “inactive”.

Consider `CCN(CC)c1ccc(NC(=O)c2ccc(=O)[nH]c2)cc1S(=O)(=O)Nc1ccc(OC)cc1`, for which the Potency entry is “inactive”.

With `CCO/N=C(/C)c1c(O)cc(-c2ccccc2)n(-c2ccccc2)c1=O`, the Potency is 14.6 µM (active).

For the compound `COc1ccc(OC)c(CN2CCN(C(=O)CNC(=O)c3cc(C)cc(C)c3)CC2)c1`, the Potency result is “inactive”.

On to `CC(=O)NC(=O)c1ccccc1O`, for which the Potency result was “inactive”.

`Cc1ccccc1NC(=O)CSC(=O)c1ccccc1`: the Potency result was “inactive”.

As to `C=CC[C@@H](CC(=O)N[C@H](CO)Cc1ccccc1)C(=O)N[C@@H](COC(=O)[C@@H](CC=C)Cc1ccc(F)cc1)Cc1c[nH]c2ccccc12`, the Potency result is “inactive”.

As to `CCOC(=O)c1c(C)oc2cc(Sc3ccccc3)c(O)c(O)c12`, the Potency result is “inactive”.

On to `CCOC(=O)N/N=C/c1cn(Cc2ccccc2Cl)c2ccccc12`, for which the Potency entry was “inactive”.

Consider `COc1ccc2cc(S(=O)(=O)Nc3ccccn3)ccc2c1`, for which the Potency result was “inactive”.

`C/C(=N\NC(=S)Nc1ccc(C)cc1)c1cc2ccccc2o1`: the Potency is 13 µM (active).

As to `Cc1cccc(C)c1NC(=O)CN(C)C(=O)CCC(=O)c1ccccc1`, the Potency result was “inactive”.

As to `CC(=O)Nc1ccc(S(=O)(=O)NCCC(=O)N2CCN(c3ccccc3Cl)CC2)cc1`, the Potency entry is “inactive”.

With `COc1ccc(C2C(C#N)=C(N)Oc3cc(N)ccc32)cc1OC` (centres undefined), the Potency is 18.4 µM (active).

In the case of `O=C(Nc1cccc(S(=O)(=O)N2CCCC2)c1)c1cncc(Br)c1`, the Potency entry was “inactive”.

On to `C=CC1=C(C(=O)O)N2C(=O)[C@@H](NC(=O)/C(=N\OCC(=O)O)c3csc(N)n3)[C@H]2SC1`, for which the Potency result was “inactive”.

As for `COc1ccc(CNc2nnnn2C)cc1`, the Potency result was “inactive”.

For `COc1ccc(C2=NOC(C(=O)NCc3ccco3)C2)cc1OC` (centres undefined), the Potency is 4.61 µM (active).

`O=C(CCc1nc(-c2ccccc2)no1)Nc1cccc(C(=O)NC2CC2)c1`: the Potency entry was “inactive”.

In the case of `O=C(/C=C\c1ccc2c(c1)OCO2)NC1(C(=O)Nc2ccc3c(c2)OCCO3)CCCCC1`, the Potency entry is “inactive”.

Take `N#Cc1cccc(NC(=O)C2CCCN(C(=O)c3ccc(Cl)cc3)C2)c1` (centres undefined): the Potency entry is “inactive”.

For `O=C(Nc1ccncc1)c1cc(-c2ccccn2)nc2ccc(Br)cc12`, the Potency result was “inactive”.

With `CN(C(=O)Cn1nnc(-c2ccc(F)cc2)n1)C1CCS(=O)(=O)C1` (centres undefined), the Potency result is “inactive”.

Turning to `CC(=O)N/N=C/c1cc2c(cc1[N+](=O)[O-])OCO2`, the Potency entry was “inactive”.

With `O=[N+]([O-])c1cccc(/C([O-])=C(/C(=S)Nc2ccccc2F)[n+]2ccccc2)c1`, the Potency entry was “inactive”.

On to `COc1cc(OC)c(N2CC(C(=O)Nc3cc(Cl)ccc3N3CCOCC3)CC2=O)cc1Cl` (centres undefined), for which the Potency was 18.4 µM (active).

Turning to `O=C(Nc1cccc(S(=O)(=O)N2CCCCC2)c1)c1ccc2c(c1)OCO2`, the Potency result is “inactive”.

As to `CCN(CC(=O)Nc1ccc(OC)cc1)C(=O)c1ccc(Cl)c(S(=O)(=O)N2CCCC2)c1`, the Potency result is “inactive”.

Turning to `CN(C)C(=O)CCc1ccc2c3c([nH]c2c1)[C@]1(C)[C@@H](C(=O)N2CCCCC2)C[C@H](CC(=O)NCCC2=CCCCC2)C(=O)N1CC3`, the Potency result was “inactive”.
